Hits are enriched below; roughly 1.4% of the tested compounds scored in any of these assays.
IDH1 R132H inh: blocks human mutant IDH1 R132H enzyme. O75874. hit rate 0.093% among 390,000. Potency, µM (titrated, usually from 76.6 µM), most hits filed as inhibitors. AID 602179. IDH1-R132H enzyme, NADPH consumption, diaphorase/resazurin fluorescence; also: nearly all actives have a fitted effect of over 65% in size
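IDH1-R132H (0.5 ug/mL) preincubated 30 min with compound, then NADPH (0.016 mM) and alpha-KG (2 mM) added; 80 min at RT, pH 7.5. Remaining NADPH coupled via diaphorase/resazurin to fluorescence (540/590 nm); concentration-response curves normalized to no-enzyme control.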
TrxR1 substrate: rat thioredoxin reductase 1 substrate activity; purified TrxR1 substrate turnover, NADPH consumption readout; Potency, µM (series often up to 114 µM); hit rate 0.01% among 390,000; also: nearly all actives have a fitted effect of over 50% in size
Target sequence (O89049 whole entry, looked up): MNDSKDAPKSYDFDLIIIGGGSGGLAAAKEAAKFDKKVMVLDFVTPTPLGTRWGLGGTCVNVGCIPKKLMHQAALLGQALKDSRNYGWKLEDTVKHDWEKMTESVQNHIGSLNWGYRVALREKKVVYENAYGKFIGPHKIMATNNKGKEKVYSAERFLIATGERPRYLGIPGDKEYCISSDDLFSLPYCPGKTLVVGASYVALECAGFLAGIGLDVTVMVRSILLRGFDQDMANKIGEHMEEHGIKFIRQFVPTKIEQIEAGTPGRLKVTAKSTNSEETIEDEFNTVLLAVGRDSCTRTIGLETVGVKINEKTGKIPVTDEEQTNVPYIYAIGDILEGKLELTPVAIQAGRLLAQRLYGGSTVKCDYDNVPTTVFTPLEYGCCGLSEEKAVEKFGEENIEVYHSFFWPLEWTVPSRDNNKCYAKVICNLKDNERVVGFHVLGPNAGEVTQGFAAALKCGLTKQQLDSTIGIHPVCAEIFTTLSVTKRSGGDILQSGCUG
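Rat TrxR1, dispensed at 90 nM, was prereduced with 400 uM NADPH (final) for 5 min at ~22 deg C, then incubated with compound 15 min before 400 uM selenite. A first-read NADPH fluorescence drop versus no-compound background flagged substrates.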
LDHA block: LDHA (human) enzyme inhibition; P00338; purified LDHA, NADH/diaphorase-resazurin fluorescence; active compounds read low; activity change, % (values are at about 110 or 230 µM); hit rate 0.15% among 480,000; AID 1347041; in the data active = activity change below about -30%; inconclusive = mostly about -25% to -30%
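Human LDH5 at 2 nM final in Tris HCl pH 7.4 with 0.06 mM NADH and 0.2 mM pyruvate, reacted 5 minutes at room temperature. Remaining NADH coupled via diaphorase/resazurin; resorufin fluorescence read at 0 and 20 minutes, normalized to enzyme-free and DMSO wells.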
GLS inh: glutaminase GLS (human) inhibition | hit rate 0.21% among 410,000 | Potency, µM (titrated, usually from 45.5 µM), actives largely listed as inhibitors | GLS enzymatic activity, qHTS titration | O94925
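Coupled fluorescence readout: glutamate oxidase/HRP/Amplex Red detect glutamate formed by hKGA from L-glutamine (1 mM solution added). Buffer 45 mM KH2PO4 pH 8.2, 0.02% Tween-20; reads at t0 and 30 min RT.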
TrxR1 inh: inhibitors of rat thioredoxin reductase 1; O89049; recombinant rTrxR1, NADPH fluorescence consumption, selenite substrate; Potency, µM (highest dose often 114 µM), actives largely listed as inhibitors; hit rate 1% among 390,000; AID 588453; also: nearly all actives have a fitted effect of over 65% in size
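Rat TrxR1 (90 nM in the dispensed reagent) was pre-reduced with 400 uM NADPH for 5 min at room temperature, then incubated with compound for 15 min. After 400 uM selenite was added, NADPH fluorescence (Ex 340/Em 450 nm) was followed for 8 min.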
PKM2 activator: activators of human pyruvate kinase M2 | P14618 | purified PKM2, Kinase-Glo ATP luminescence, activation; response scale: 0% is enzyme alone, no compound | Potency, µM (top dose mostly 57.5 µM), usual class: activators | hit rate 0.34% among 260,000 | AID 1631; also: nearly all actives have a fitted effect of over 55% in size
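hPK-M2, >95% pure; 0.1 mM ADP / 0.5 mM PEP final; imidazole pH7.2 buffer w/ 7 mM MgCl2, 50 mM KCl; 1 h RT; Kinase-Glo lum. Intermediate enzyme activity for dual inhibitor/activator qHTS.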
Numbers stand for hits; - = inactive; ? = inconclusive; . = not tested or not shown; ! = not confirmed by another sample; [ ] = remark or other dose. Unless noted, calls follow the shape of the dose curve; as a rule, active = well fitted curve in the direction sought with a large enough effect; inconclusive = small, poorly fitted or top-dose-only effect, or another doubt; inactive = no such curve, though single readings can be large; an effect the other way counts as inactive or inconclusive.

SMILES | IDH1 R132H inh | TrxR1 substrate | LDHA block | GLS inh | TrxR1 inh | PKM2 activator
COc1ccccc1C(=O)Nc1ccc2oc(-c3ccc4ccccc4c3)nc2c1 | . | . | - | . | . | .
Cc1ccc2[nH]c(C)c(CC(=O)NCC(F)(F)F)c2c1 | . | . | - | . | . | .
O=C1NC(=O)/C(=C\c2ccc(N3CCOCC3)o2)N1 | - | - | - | - | 8.9µM | -
Cc1cccc(NS(=O)(=O)c2ccc3c(c2)CCC(=O)N3)c1 | - | - | - | - | - | 3.98µM
O=C(O)C12CC3(Br)CC(Br)(CC(Br)(C3)C1)C2 | . | . | - | . | . | .
Cc1ccc(-c2csc(N)c2C#N)c(C)c1 | . | . | - | . | . | .
CCCCCCCCCCCCCCCC[N+](C)(C)Cc1ccccc1 | . | . | . | 32µM | . | .
O=C(CCCc1cccs1)N1CCN(S(=O)(=O)c2ccccc2Br)CC1 | - | - | - | - | - | 11µM
O=C(CN1C(=O)C2(SCC(=O)N2c2ccc(Cl)cc2)c2ccccc21)NCCc1ccccc1 (stereo not given) | - | - | - | - | - | .
Cc1ccc(NC(=O)c2cc(N3C(=O)C=CC3=O)ccc2N2CCOCC2)cc1Cl | - | - | - | - | 3.5µM | -
O=C(CCN1CCOCC1)c1ccc(Br)cc1 | - | - | - | - | 0.45µM | -
CCCCc1ccc(NC(=O)COc2ncnc3ccccc23)cc1 | . | . | - | . | . | .
CCC(=O)N1N=C(c2cccs2)CC1c1ccc(C)cc1 (stereo not given) | - | - | - | - | - | .
C=C1CC(Cn2cc(Br)c(=O)[nH]c2=O)(c2ccc(-c3ccccc3)cc2)OC1=O (stereo not given) | ? | - | - | - | 7.08µM | .
Cc1c(C#N)c(NC(=O)CCl)n(Cc2cccs2)c1C | - | - | - | - | 3.55µM | -
Cc1cc(/C=C(/C#N)c2nc3ccccc3[nH]2)c(C)n1-c1cc(C(=O)O)cc(C(=O)O)c1 | - | - | - | 18µM | - | -
O=C(O)c1ccc(Cl)c(S(=O)(=O)NCC2CCCO2)c1 (stereo not given) | - | - | - | 10µM | - | -
C=C1c2cccc(OC)c2O[C@H](C(=O)OCC)[C@@H]1CC(CC)CCCC (stereo not given in full) | - | - | - | - | - | .
COc1ccc(C2C(c3ccc(C)cc3)=C(O)C(=O)N2CCc2ccccc2)cc1 (stereo not given) | . | . | - | . | . | .
CC1CCCC(C)N1C(=O)COC(=O)/C=C/c1ccco1 (stereo not given) | - | - | - | - | 50.1µM | .
COc1ccc(OC)c(C(=O)N2CCC(C(=O)O)CC2)c1 | . | . | - | . | . | .
COC(=O)c1ccc(OC(=O)c2ccccn2)cc1 | - | - | - | - | - | -
COc1cccc(-c2nc(C#N)c(N3CCN(C(=O)c4ccccc4)CC3)o2)c1 | . | . | - | . | . | .
COCCCNC(=O)/C(C#N)=C/c1ccc(OCC(=O)O)c(OC)c1 | - | - | - | 10µM | ? | -
COc1cc(C2NC(=O)NC(C)=C2C(=O)OCC(F)(F)F)ccc1O (stereo not given) | . | . | - | . | . | .
SMILES | IDH1 R132H inh | TrxR1 substrate | LDHA block | GLS inh | TrxR1 inh | PKM2 activator
O=c1c2ccccc2sn1-c1nccs1 | - | - | - | 1.3µM | - | -
Cc1cc(C)n(Cc2ccc(C(=O)N/N=C/c3ccc(-c4ccc([N+](=O)[O-])cc4)o3)o2)n1 | - | - | -65 | - | - | -
CC(C)(C)c1coc2cc3o/c(=N/O)c4c(c3cc12)CCC4 | . | . | - | . | . | .
Cc1ccc2nc(-c3ccccc3F)c(Nc3ccc(Cl)cc3)n2c1 | - | - | - | - | - | .
COc1cc(/C=C2\N=C(c3ccccc3)OC2=O)ccc1OC(C)=O | - | - | - | - | - | -
O=C1CCCN1CCc1cccc2ccccc12 | - | - | - | - | -[2.29 µM] | .
CC(=O)Nc1ccc(NC(=O)C2CCC(N3C(=O)C4C5C=CC(C6CC56)C4C3=O)CC2)cc1 (stereo not given) | - | - | - | - | 25.1µM | -
O=C(O)c1cc(O)c2c(c1)[C@H]([C@H]1c3cc(C(=O)O)cc(O)c3C(=O)c3c(O[C@@H]4O[C@H](CO)[C@@H](O)[C@H](O)[C@H]4O)cccc31)c1cccc(OC3O[C@H](CO)[C@@H](O)[C@H](O)[C@H]3O)c1C2=O (stereo not given in full) | - | - | - | ? | 79µM | .
COc1ccc(NC(=O)c2cc([N+](=O)[O-])ccc2O)cc1 | - | - | -38 | - | - | -
COC(=O)c1ccc(CNCC(=O)Nc2ccc(C(=O)OC)cc2)cc1 | - | - | - | - | - | -
CC(NC(=O)c1cccs1)c1ccc2c(c1)NC(=O)CO2 (stereo not given) | . | . | - | . | . | .
Cc1ccc(SC(=O)COc2ccccc2Cl)cc1 | . | . | - | . | . | .
CC(CNC(=O)CCc1nnc2n(CCc3ccccc3)c(=O)c3ccccc3n12)c1ccccc1 (stereo not given) | . | . | - | . | . | .
CCN(CC(=O)Nc1ccccc1C(F)(F)F)C(=O)Cc1ccc2ccccc2c1 | . | . | - | . | . | .
